Drawing on ChEMBL document CHEMBL1157539, “Thousands of chemical starting points for antimalarial lead identification” (Nature, 2010), this text covers Inhibition for 40 compounds.

The first assay deals with Plasmodium falciparum. Nature of the assay: GSK_TCMDC: Inhibition of Plasmodium falciparum 3D7 in whole red blood cells, using parasite LDH activity as an index of growth. Test compounds present at 2uM. In kind it is functional.
Usually Inhibition stands for the relative decrease from the control value, in per cent. Read a low Inhibition as a response near the control. In turn, `COc1cc(Nc2ccnc3cc(-c4ccccn4)ccc23)cc(OC)c1OC.Cl` gave an Inhibition of 91%.

`CN1CCN(CCCCCNc2c3ccccc3nc3ccccc23)CC1.Cl`: the Inhibition is 99%.

Regarding `O=C(Nc1ccccc1)N(Cc1cccc(-c2ccc(CNCCc3ccccc3)cc2)c1)C1CCN(Cc2ccccc2)CC1.O=C(O)C(F)(F)F`, the Inhibition was determined as 100%.

For `CCc1ccc(CN2CCC(NC(=O)c3ccc(-c4ccccc4F)s3)CC2)cc1.O=C(O)C(F)(F)F`, the Inhibition came out at 80%.

Compound `CCN(CC)CCNc1ccnc2c3ccccc3n(C)c12` yielded an Inhibition of 100%.

In turn, `COc1ccc(NC(=O)[C@H](Cc2ccccc2)Nc2nc(NCCN3CCCC3)ncc2C)cc1.O=C(O)C(F)(F)F` yielded an Inhibition of 89%.

Take `COc1cc(CC2c3cc(O)c(Cl)cc3CCN2C)c(OC)cc1C.Cl` (configuration not stated): the Inhibition amounted to 99%.

For the compound `CC(CN1CCN(C)CC1)C(=O)Nc1cccc(-c2ccc(-c3nc4cc(C(F)(F)F)ccc4[nH]3)cc2)c1` (configuration not stated), the Inhibition came to 100%.

With `Cn1c(N)cc(-c2ccc(Br)cc2)c2c(=O)nc(N)nc1-2`, the Inhibition turned out to be 80%.

As for `CN(C)Cc1ccc(-c2ccc(NC(=O)c3ccc4c(=O)n(Cc5ccccc5)cnc4c3)cc2)cc1`, the Inhibition is recorded as 100%.

As for `COCCNCc1cccc(-c2ccc3c(Nc4ccc(F)cc4Cl)ccnc3c2)c1`, the Inhibition is 100%.

In the case of `COc1ccc(-c2cnc3ccc(NCCCO)nn23)cc1OC`, the Inhibition is reported as 98%.

For the compound `CN1CCN(CCCN(Cc2csc(-c3ccc(CNCc4ccccc4)cc3)n2)C(=O)Nc2cccc(Cl)c2)CC1.O=C(O)C(F)(F)F`, the Inhibition was 100%.

Regarding `CCN(CC)CCNC(=O)/C(=C/C=C/c1cc2cc(Cl)c(Cl)cc2[nH]1)OC`, the Inhibition is reported as 88%.

With `COc1cc(NC(=O)C(c2ccc(Cl)cc2)C(C)C)cc(OC)c1OC` (configuration not stated), the Inhibition came out at 100%.

Take `COc1c(C2CCN(CCCCNC(=O)c3cccc(-c4ccc(C(F)(F)F)cc4)c3)CC2)ccc2c1CCCC2`: the Inhibition was 92%.

For the compound `CCOC(=O)C1=C(C)N=c2sc(=Cc3cc(Cl)ccc3O)c(=O)n2C1c1ccc2c(c1)OCO2` (configuration not stated), the Inhibition stood at 96%.

`CCNc1cc(C(=O)N[C@@H](Cc2ccccc2)[C@H](O)CN[C@@H]2CCc3ccccc32)cc(N2CCCCS2(=O)=O)c1` displayed an Inhibition of 98%.

Turning to `CNCCNCc1cccc(-c2ccc(-c3nc4cccc(C)c4[nH]3)s2)c1.O=C(O)C(F)(F)F`, the Inhibition stood at 92%.

On to `CC(CCc1ccccc1)NCC(O)c1ccc2c3c(cccc13)S(=O)(=O)N2C.Cl` (configuration not stated), for which the Inhibition is 99%.

For the compound `Cc1ccc(C(=O)N2CCN(Cc3nccs3)CC2)cc1`, the Inhibition was found to be 86%.

Take `O=C(/C=C/c1cc(C(F)(F)F)ccc1F)NCCCCCN1CCC(c2c[nH]c3ccccc23)CC1`: the Inhibition was 88%.

In the case of `O=C(Nc1ccc(OC2CCN(Cc3ccccc3)C2)c(Cl)c1)c1ccsc1.O=C(O)C(F)(F)F` (configuration not stated), the Inhibition turned out to be 93%.

Consider `Cc1cccc(CN2CCC(C(=O)Nc3ccc(-c4nc5ccccc5[nH]4)cc3)CC2)n1`, for which the Inhibition came out at 96%.

On to `C=C1C(C(=O)OCC)=CN(CC)c2cc(O[C@@H]3CCN(C(=O)OC(C)(C)C)C3)ccc21`, for which the Inhibition worked out at 97%.

Turning to `CC(C)C[C@H](NC(=O)c1cc2ccccc2s1)C(=O)N[C@H]1CCN(Cc2ccc(OC[C@@H]3CCCN3C)c3ccccc23)C1.O=C(O)C(F)(F)F`, the Inhibition is 100%.

Consider `CN1CCN(CC(=O)Nc2cccc(-c3ccc(-c4nc5cc(C(F)(F)F)ccc5[nH]4)s3)c2)CC1`, for which the Inhibition stood at 100%.

In another assay the test system is Plasmodium falciparum. The experiment in a line: GSK_TCMDC: Inhibition of Plasmodium falciparum Dd2 in whole red blood cells, using parasite LDH activity as an index of growth. Test compounds present at 2uM. In kind it is functional.
`Cc1[nH]c(C)c(-c2ccc(Oc3ccc(Cl)cc3)cc2)c(=O)c1Br` gave an Inhibition of 96%.

Consider `CN1CCN(c2cc3c(Nc4ccc5c(cnn5Cc5ccccc5)c4)ncnc3cn2)CC1`, for which the Inhibition turned out to be 35%.

`CC(C)CNCc1cccc(-c2ccc(CN(CCCN3CCN(C)CC3)C(=O)/C=C/c3ccccc3)cc2)c1.O=C(O)C(F)(F)F`: the Inhibition stood at 90%.

`O=C(Nc1ccccc1)NC1CCN(CCC2(c3ccc(Cl)c(Cl)c3)COCN(C(=O)c3ccccc3)C2)C1` (configuration not stated) showed an Inhibition of 81%.

In turn, `Cc1cc(C(=O)NC2CCN(Cc3ccccc3)CC2)ccc1-c1nc2cc(Cl)c(Cl)cc2[nH]1` displayed an Inhibition of 32%.

For the compound `Cc1ccc(-c2cc(C(=O)Nc3ccc(S(=O)(=O)N4CCOCC4)cc3)[nH]n2)c(O)c1C`, the Inhibition is 45%.

Compound `CC1(C)CCC(C)(C)c2c1ccc(C1CCN(CCCCNC(=O)c3ccc(-c4ccc(Cl)cc4)cc3)CC1)c2O` yielded an Inhibition of 72%.

In turn, `O=C(c1cccc(-c2noc(C(F)(F)F)n2)c1)N1CCN(C(=O)c2ccc3cc[nH]c3c2)CC1` showed an Inhibition of 85%.

In the case of `CCCN1CCN(CCNC(=O)c2cccc(Nc3nccc(Nc4ccc(Oc5ccccc5)cc4)n3)c2)CC1`, the Inhibition is 96%.

The compound `O=C(Nc1cccnc1)c1cc(-c2cccnc2)nc2ccc(Cl)cc12` returned an Inhibition of 50%.

In turn, `C=Cc1c(C2CCN(CCCCNC(=O)c3ccc(-c4ccc(C#N)cc4)cc3)CC2)ccc2c1CCCC2` came in with an Inhibition of 75%.

`C[C@H](Cc1ccc(OCCCCCCOc2ccc(C[C@@H](C)N[C@H](C)c3ccccc3)cc2)cc1)NC[C@H](O)c1cccc(Cl)c1.Cl` came in with an Inhibition of 98%.

`COCCN(C)CCCOc1cc2c(cc1OC)ncn2-c1cc(OCc2ccccc2C(F)(F)F)c(C(N)=O)s1.Cl` gave an Inhibition of 49%.

The compound `COc1cc(Nc2ccnc3cc(-c4ccccn4)ccc23)cc(OC)c1OC.Cl` gave an Inhibition of 0%.

`CN1CCN(CCCCCNc2c3ccccc3nc3ccccc23)CC1.Cl` came in with an Inhibition of 0%.

In the case of `O=C(Nc1ccccc1)N(Cc1cccc(-c2ccc(CNCCc3ccccc3)cc2)c1)C1CCN(Cc2ccccc2)CC1.O=C(O)C(F)(F)F`, the Inhibition came out at 95%.

As to `CCc1ccc(CN2CCC(NC(=O)c3ccc(-c4ccccc4F)s3)CC2)cc1.O=C(O)C(F)(F)F`, the Inhibition is 12%.

In turn, `CCN(CC)CCNc1ccnc2c3ccccc3n(C)c12` registered an Inhibition of 99%.

For `COc1ccc(NC(=O)[C@H](Cc2ccccc2)Nc2nc(NCCN3CCCC3)ncc2C)cc1.O=C(O)C(F)(F)F`, the Inhibition turned out to be 9%.

As for `COc1cc(CC2c3cc(O)c(Cl)cc3CCN2C)c(OC)cc1C.Cl` (configuration not stated), the Inhibition is 88%.

On to `CC(CN1CCN(C)CC1)C(=O)Nc1cccc(-c2ccc(-c3nc4cc(C(F)(F)F)ccc4[nH]3)cc2)c1` (configuration not stated), for which the Inhibition was found to be 98%.

Turning to `Cn1c(N)cc(-c2ccc(Br)cc2)c2c(=O)nc(N)nc1-2`, the Inhibition is given as 57%.

In the case of `CN(C)Cc1ccc(-c2ccc(NC(=O)c3ccc4c(=O)n(Cc5ccccc5)cnc4c3)cc2)cc1`, the Inhibition amounted to 39%.

`COCCNCc1cccc(-c2ccc3c(Nc4ccc(F)cc4Cl)ccnc3c2)c1`: the Inhibition turned out to be 100%.

With `COc1ccc(-c2cnc3ccc(NCCCO)nn23)cc1OC`, the Inhibition stood at 90%.

`CN1CCN(CCCN(Cc2csc(-c3ccc(CNCc4ccccc4)cc3)n2)C(=O)Nc2cccc(Cl)c2)CC1.O=C(O)C(F)(F)F` yielded an Inhibition of 67%.

Compound `CCN(CC)CCNC(=O)/C(=C/C=C/c1cc2cc(Cl)c(Cl)cc2[nH]1)OC` yielded an Inhibition of 31%.

`COc1cc(NC(=O)C(c2ccc(Cl)cc2)C(C)C)cc(OC)c1OC` (configuration not stated) came in with an Inhibition of 100%.

`COc1c(C2CCN(CCCCNC(=O)c3cccc(-c4ccc(C(F)(F)F)cc4)c3)CC2)ccc2c1CCCC2`: the Inhibition was 45%.

`CCOC(=O)C1=C(C)N=c2sc(=Cc3cc(Cl)ccc3O)c(=O)n2C1c1ccc2c(c1)OCO2` (configuration not stated) yielded an Inhibition of 91%.

`CCNc1cc(C(=O)N[C@@H](Cc2ccccc2)[C@H](O)CN[C@@H]2CCc3ccccc32)cc(N2CCCCS2(=O)=O)c1` yielded an Inhibition of 97%.

As to `CNCCNCc1cccc(-c2ccc(-c3nc4cccc(C)c4[nH]3)s2)c1.O=C(O)C(F)(F)F`, the Inhibition came out at 8%.

Consider `CC(CCc1ccccc1)NCC(O)c1ccc2c3c(cccc13)S(=O)(=O)N2C.Cl` (configuration not stated), for which the Inhibition is reported as 99%.

Compound `Cc1ccc(C(=O)N2CCN(Cc3nccs3)CC2)cc1` returned an Inhibition of 0%.

Compound `O=C(/C=C/c1cc(C(F)(F)F)ccc1F)NCCCCCN1CCC(c2c[nH]c3ccccc23)CC1` showed an Inhibition of 4%.

For `O=C(Nc1ccc(OC2CCN(Cc3ccccc3)C2)c(Cl)c1)c1ccsc1.O=C(O)C(F)(F)F` (configuration not stated), the Inhibition was determined as 75%.

Compound `Cc1cccc(CN2CCC(C(=O)Nc3ccc(-c4nc5ccccc5[nH]4)cc3)CC2)n1` came in with an Inhibition of 3%.

Take `C=C1C(C(=O)OCC)=CN(CC)c2cc(O[C@@H]3CCN(C(=O)OC(C)(C)C)C3)ccc21`: the Inhibition was determined as 94%.

The compound `CC(C)C[C@H](NC(=O)c1cc2ccccc2s1)C(=O)N[C@H]1CCN(Cc2ccc(OC[C@@H]3CCCN3C)c3ccccc23)C1.O=C(O)C(F)(F)F` yielded an Inhibition of 93%.

As for `CN1CCN(CC(=O)Nc2cccc(-c3ccc(-c4nc5cc(C(F)(F)F)ccc5[nH]4)s3)c2)CC1`, the Inhibition was 95%.
